Three molecules from ChEMBL document CHEMBL1961873, “Compounds: GSK PKIS; Assays: Nanosyn kinase panel” (2012) can be followed below.

In assay [1] the target is T1, Mitogen-activated protein kinase 12 (Homo sapiens) (UniProt P53778).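 Also: values are averaged p38gamma kinase inhibition readings, compounds tested at 1 µM.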
T1 sequence (whole entry): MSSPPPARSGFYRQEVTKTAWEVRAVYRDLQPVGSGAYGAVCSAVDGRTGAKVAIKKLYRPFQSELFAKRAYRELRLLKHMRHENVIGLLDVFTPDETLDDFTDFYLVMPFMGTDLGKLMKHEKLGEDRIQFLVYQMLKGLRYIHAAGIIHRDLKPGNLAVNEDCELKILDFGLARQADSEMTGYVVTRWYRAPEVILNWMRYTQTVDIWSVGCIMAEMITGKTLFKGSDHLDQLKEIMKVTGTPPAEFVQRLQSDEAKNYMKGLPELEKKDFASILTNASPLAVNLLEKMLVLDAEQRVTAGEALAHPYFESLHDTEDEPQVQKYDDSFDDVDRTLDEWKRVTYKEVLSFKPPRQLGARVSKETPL
To be noted: at 1 µM.

Assay [2] has as its target SRSF protein kinase 1 (Homo sapiens) (UniProt Q96SB4). To be noted: at 0.1 µM.
For assay [3] the target is unchanged. The conditions noted are these: at 1 µM.
In assay [4] the target is Phosphatidylinositol 4,5-bisphosphate 3-kinase catalytic subunit alpha isoform (Homo sapiens) (UniProt P42336). To be noted: at 0.1 µM.
Assay [5] has the same target. The conditions noted are these: at 1 µM.
Assay [6] addresses T2, Phosphatidylinositol 4,5-bisphosphate 3-kinase catalytic subunit delta isoform (Homo sapiens) (UniProt O00329).
T2 sequence (whole entry): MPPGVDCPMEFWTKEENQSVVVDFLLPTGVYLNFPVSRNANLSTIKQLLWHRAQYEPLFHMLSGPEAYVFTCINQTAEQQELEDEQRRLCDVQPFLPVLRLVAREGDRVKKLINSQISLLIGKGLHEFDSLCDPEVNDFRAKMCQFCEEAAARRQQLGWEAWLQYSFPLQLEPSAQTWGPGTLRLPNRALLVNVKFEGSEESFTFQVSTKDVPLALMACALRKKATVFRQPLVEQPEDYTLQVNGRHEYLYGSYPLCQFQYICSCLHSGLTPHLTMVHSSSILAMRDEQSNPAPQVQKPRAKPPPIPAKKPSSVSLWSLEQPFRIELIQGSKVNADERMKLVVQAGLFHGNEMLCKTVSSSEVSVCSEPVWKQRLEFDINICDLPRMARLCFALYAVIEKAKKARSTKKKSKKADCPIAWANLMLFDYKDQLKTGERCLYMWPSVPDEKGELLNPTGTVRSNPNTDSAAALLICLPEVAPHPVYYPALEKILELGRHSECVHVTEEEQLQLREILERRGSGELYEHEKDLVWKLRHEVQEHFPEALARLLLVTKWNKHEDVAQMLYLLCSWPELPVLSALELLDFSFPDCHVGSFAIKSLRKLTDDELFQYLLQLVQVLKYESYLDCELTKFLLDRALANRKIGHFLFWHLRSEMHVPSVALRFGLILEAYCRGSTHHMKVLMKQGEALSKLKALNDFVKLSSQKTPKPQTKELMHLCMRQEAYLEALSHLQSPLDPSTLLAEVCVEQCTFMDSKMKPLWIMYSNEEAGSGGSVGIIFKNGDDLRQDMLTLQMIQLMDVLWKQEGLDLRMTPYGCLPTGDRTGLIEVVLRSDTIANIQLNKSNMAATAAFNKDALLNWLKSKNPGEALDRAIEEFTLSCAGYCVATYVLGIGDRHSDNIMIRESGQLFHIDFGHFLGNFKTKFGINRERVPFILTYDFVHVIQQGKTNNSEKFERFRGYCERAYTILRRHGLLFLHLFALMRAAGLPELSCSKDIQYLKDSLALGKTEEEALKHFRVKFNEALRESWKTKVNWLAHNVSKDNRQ
The conditions noted are these: at 0.1 µM.

The target of assay [7] is T2, Phosphatidylinositol 4,5-bisphosphate 3-kinase catalytic subunit delta isoform (Homo sapiens). To be noted: at 1 µM.
Assay [8] addresses Phosphatidylinositol 4-kinase beta (Homo sapiens) (UniProt Q9UBF8). To be noted: at 0.1 µM.
For assay [9] the target is unchanged. The conditions noted are these: at 1 µM.
Assay [10] addresses Sphingosine kinase 1 (Homo sapiens) (UniProt Q9NYA1). The conditions noted are these: at 0.1 µM.
Assay [11] has the same target. The conditions noted are these: at 1 µM.
For assay [12], the target named is T3, Sphingosine kinase 2 (Homo sapiens) (UniProt Q9NRA0).
T3 sequence (whole entry): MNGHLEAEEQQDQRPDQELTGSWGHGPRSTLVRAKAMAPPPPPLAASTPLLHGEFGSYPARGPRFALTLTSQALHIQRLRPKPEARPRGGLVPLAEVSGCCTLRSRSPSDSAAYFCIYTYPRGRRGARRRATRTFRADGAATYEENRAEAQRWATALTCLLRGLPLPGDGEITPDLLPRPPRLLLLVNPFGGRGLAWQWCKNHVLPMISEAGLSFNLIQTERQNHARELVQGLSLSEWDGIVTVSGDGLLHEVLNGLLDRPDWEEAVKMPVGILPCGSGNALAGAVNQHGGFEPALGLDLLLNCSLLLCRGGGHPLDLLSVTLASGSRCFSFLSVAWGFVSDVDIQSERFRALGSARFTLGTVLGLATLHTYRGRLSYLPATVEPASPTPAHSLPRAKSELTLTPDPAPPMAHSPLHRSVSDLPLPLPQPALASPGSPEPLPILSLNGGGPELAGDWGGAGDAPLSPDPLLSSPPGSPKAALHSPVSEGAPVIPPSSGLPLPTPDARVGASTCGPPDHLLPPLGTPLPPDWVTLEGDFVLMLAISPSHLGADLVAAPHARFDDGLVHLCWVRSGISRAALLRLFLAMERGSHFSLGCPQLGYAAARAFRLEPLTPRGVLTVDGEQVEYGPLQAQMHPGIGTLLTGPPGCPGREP
To be noted: at 0.1 µM.

In assay [13] the target is T3, Sphingosine kinase 2 (Homo sapiens). The conditions noted are these: at 1 µM.
The target in assay [14] is Casein kinase II subunit alpha (Homo sapiens) (UniProt P68400). The conditions noted are these: at 0.1 µM.
Assay [15] shares this target. The conditions noted are these: at 1 µM.
Assay [16] has as its target T4, Inhibitor of nuclear factor kappa-B kinase subunit alpha (Homo sapiens) (UniProt O15111).
T4 sequence (whole entry): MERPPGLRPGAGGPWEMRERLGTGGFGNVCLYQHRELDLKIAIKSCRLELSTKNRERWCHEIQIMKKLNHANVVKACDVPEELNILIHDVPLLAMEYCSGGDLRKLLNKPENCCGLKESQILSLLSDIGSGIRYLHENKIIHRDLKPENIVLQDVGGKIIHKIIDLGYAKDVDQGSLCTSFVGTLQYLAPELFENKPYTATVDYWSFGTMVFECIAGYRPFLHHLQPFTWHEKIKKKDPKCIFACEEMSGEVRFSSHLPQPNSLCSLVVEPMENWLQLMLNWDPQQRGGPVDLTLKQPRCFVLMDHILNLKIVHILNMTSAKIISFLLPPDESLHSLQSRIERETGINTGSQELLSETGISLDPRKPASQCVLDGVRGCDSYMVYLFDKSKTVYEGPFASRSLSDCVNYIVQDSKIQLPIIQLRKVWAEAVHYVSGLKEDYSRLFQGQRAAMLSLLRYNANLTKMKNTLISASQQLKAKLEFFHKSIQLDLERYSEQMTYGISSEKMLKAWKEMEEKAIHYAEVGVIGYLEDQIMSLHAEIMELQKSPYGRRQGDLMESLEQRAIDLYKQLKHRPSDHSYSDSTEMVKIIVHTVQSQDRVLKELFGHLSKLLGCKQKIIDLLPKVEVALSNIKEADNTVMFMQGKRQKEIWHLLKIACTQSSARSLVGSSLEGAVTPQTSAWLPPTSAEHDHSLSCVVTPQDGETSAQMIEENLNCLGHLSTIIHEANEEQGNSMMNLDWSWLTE
The conditions noted are these: at 0.1 µM.

Assay [17] concerns the target T4, Inhibitor of nuclear factor kappa-B kinase subunit alpha (Homo sapiens). To be noted: at 1 µM.
The target in assay [18] is T5, Inhibitor of nuclear factor kappa-B kinase subunit beta (Homo sapiens) (UniProt O14920).
T5 sequence (whole entry): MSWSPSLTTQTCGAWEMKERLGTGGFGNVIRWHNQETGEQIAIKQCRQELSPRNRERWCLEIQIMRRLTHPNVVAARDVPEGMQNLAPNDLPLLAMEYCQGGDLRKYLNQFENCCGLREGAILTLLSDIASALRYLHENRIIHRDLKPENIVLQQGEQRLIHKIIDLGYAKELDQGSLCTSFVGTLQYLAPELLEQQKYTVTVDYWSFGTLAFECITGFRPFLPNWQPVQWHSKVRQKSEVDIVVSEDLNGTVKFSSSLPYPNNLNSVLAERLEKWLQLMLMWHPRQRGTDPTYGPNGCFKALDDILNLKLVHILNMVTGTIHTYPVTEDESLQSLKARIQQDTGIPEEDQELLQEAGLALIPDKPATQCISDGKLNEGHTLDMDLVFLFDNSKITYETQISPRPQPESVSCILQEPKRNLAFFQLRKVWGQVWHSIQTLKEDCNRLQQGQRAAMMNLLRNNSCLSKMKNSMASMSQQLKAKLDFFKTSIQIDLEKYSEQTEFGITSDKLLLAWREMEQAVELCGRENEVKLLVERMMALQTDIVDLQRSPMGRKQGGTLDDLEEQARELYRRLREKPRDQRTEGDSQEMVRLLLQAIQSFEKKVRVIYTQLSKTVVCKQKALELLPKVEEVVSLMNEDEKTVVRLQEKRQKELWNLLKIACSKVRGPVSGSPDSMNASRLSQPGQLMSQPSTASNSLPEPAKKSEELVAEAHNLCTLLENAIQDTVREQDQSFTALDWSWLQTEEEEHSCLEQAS
To be noted: at 0.1 µM.

Assay [19] addresses T5, Inhibitor of nuclear factor kappa-B kinase subunit beta (Homo sapiens). To be noted: at 1 µM.
Assay [20] concerns the target T6, Inhibitor of nuclear factor kappa-B kinase subunit epsilon (Homo sapiens) (UniProt Q14164).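 Also: mean inhibition of IKKε reported, from the GSK PKIS dataset.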
T6 sequence (whole entry): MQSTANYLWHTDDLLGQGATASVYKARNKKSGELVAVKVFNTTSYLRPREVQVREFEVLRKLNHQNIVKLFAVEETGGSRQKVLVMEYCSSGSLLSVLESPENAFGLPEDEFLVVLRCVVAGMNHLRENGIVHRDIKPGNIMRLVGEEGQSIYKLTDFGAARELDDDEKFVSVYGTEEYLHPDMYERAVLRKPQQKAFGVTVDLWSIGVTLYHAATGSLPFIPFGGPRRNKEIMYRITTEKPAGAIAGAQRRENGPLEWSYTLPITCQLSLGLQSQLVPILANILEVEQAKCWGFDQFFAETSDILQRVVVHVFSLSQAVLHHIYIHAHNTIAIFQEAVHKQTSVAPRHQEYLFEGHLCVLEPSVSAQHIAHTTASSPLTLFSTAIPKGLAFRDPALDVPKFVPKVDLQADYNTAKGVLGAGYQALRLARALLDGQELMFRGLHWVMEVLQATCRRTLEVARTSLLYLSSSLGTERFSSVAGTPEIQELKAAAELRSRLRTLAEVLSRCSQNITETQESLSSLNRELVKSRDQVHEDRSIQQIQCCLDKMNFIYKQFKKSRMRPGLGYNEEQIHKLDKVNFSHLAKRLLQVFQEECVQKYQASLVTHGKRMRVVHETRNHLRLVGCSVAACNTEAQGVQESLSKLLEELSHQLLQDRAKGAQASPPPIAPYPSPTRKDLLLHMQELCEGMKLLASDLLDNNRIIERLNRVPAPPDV
To be noted: at 0.1 µM.

Sequence of Sphingosine kinase 1 (Homo sapiens) (Q9NYA1 whole entry): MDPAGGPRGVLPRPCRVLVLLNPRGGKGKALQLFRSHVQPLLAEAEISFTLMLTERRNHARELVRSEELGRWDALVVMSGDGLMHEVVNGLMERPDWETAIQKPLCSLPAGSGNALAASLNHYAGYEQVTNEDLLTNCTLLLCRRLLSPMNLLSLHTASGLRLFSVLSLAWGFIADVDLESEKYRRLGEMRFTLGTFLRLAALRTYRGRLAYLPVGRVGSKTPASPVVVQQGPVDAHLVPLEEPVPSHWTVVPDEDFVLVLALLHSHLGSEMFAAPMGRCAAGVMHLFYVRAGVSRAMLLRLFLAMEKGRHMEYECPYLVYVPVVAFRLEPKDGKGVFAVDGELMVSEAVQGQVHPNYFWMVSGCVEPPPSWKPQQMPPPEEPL
Sequence of Phosphatidylinositol 4-kinase beta (Homo sapiens) (Q9UBF8 2-816 limits assumed): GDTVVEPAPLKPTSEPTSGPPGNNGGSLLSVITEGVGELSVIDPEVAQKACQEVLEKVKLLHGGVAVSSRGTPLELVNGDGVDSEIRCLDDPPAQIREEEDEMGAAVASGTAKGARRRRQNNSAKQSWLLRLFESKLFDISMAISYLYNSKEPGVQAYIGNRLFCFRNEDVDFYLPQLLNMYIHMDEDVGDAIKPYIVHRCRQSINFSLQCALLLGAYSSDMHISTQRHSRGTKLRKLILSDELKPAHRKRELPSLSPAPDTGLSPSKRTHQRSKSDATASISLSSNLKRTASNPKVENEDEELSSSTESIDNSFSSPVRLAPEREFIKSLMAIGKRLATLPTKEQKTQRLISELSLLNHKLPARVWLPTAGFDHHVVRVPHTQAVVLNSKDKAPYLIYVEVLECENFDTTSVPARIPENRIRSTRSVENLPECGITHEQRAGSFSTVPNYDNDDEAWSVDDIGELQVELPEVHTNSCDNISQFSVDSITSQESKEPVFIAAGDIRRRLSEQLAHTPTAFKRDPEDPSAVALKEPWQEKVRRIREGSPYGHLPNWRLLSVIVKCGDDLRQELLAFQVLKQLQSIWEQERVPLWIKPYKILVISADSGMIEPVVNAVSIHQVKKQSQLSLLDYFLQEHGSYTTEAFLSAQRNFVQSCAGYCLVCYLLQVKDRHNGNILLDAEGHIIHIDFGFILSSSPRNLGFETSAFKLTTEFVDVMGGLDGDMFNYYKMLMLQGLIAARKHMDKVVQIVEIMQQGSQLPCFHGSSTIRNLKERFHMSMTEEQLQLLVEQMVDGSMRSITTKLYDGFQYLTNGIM
Sequence of SRSF protein kinase 1 (Homo sapiens) (Q96SB4 whole entry): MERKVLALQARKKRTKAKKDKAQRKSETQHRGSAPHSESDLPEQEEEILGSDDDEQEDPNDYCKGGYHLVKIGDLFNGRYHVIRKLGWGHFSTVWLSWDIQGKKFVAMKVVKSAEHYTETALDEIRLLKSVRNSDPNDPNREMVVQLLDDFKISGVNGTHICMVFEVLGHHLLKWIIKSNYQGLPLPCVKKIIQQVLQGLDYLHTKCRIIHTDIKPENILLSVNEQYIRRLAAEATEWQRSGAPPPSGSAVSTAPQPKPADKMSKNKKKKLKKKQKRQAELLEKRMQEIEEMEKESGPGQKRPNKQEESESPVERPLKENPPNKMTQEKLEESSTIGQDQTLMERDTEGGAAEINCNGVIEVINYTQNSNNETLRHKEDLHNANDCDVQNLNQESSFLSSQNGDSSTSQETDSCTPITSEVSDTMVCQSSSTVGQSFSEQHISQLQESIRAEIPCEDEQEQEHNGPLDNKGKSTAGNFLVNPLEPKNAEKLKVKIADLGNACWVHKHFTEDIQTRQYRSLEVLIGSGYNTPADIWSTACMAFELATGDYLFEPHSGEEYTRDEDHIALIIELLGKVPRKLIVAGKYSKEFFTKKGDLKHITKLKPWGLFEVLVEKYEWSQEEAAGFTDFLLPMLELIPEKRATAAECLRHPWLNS
Sequence of Casein kinase II subunit alpha (Homo sapiens) (P68400 whole entry, looked up): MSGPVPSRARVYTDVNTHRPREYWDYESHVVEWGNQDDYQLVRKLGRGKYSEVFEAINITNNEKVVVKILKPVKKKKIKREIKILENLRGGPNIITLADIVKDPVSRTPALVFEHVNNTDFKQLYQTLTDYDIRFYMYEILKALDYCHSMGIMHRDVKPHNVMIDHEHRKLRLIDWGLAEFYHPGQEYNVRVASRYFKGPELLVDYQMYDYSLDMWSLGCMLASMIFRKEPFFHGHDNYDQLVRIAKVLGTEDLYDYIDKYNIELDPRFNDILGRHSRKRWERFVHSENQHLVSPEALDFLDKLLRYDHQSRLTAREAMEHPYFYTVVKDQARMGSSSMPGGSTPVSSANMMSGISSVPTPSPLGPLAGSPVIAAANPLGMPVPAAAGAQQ
Sequence of Phosphatidylinositol 4,5-bisphosphate 3-kinase catalytic subunit alpha isoform (Homo sapiens) (P42336 whole entry, canonical isoform): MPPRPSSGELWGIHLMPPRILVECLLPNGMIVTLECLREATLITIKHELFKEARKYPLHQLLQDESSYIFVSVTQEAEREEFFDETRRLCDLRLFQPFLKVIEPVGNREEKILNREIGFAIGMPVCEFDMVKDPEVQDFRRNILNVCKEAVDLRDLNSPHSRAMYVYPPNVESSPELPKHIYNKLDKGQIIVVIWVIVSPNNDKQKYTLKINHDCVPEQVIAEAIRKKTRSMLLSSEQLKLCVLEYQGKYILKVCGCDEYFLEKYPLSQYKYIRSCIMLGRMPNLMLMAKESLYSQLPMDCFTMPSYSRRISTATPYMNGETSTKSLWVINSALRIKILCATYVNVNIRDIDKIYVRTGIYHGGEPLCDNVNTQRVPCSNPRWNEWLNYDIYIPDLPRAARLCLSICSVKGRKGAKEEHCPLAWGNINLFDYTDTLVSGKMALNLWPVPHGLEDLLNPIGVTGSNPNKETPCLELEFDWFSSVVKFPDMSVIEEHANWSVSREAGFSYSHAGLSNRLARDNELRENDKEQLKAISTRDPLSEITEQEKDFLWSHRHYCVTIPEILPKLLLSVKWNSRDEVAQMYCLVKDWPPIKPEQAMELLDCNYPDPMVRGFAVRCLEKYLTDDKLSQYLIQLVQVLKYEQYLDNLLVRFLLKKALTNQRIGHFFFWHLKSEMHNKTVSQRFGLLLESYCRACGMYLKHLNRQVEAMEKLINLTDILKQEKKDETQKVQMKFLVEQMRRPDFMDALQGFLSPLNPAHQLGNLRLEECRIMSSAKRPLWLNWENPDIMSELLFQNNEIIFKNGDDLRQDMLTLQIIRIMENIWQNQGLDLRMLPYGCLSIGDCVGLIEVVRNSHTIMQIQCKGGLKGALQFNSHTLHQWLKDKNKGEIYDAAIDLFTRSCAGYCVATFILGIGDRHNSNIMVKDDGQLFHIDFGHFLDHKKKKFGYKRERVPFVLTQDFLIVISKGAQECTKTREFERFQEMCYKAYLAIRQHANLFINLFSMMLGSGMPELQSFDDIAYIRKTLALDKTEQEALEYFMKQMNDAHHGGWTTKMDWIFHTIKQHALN

With `COc1cc(Nc2ncc3c(C)nc(-c4cccc(C(F)(F)F)c4)n3n2)cc(OC)c1OC`, the inhibition in [1] is 1.38%; in [2], -1.06%; in assay [3] it was 1.6%; in [4], 1.32%; in assay [5], 0.9%; in [6], 1.18%. For the same molecule, the inhibition in assay [7] is -1.04%; in [8], 7.16%; in assay [9] it was 1.45%; in assay [10], 2.98%; in assay [11] it was -1.99%; in assay [12] it was 0.44%. Also, the inhibition in assay [13] was -3.1%; in [14], 9.99%; in assay [15], 43.1%; in assay [16] it was -0.47%; in assay [17], 4.04%; in assay [18], 3.58%. Further, the inhibition in assay [19] is 3.21%; in assay [20], 10.6%.

With `O=C(Nc1ccc(Oc2ccc3[nH]c(NC(=O)c4ccccc4)nc3c2)cc1)Nc1cc(C(F)(F)F)ccc1F`, the inhibition in [1] was 3.12%; in assay [2] it was -0.76%; in assay [3], 7.91%; in assay [4], 0.59%; in [5], 8.12%; in [6], -0.81%. Further, the inhibition in assay [7] is 8.31%; in assay [8], 1.83%; in assay [9] it was -2.27%; in [10], 0.81%; in [11] it was 3.13%; in [12], 17.6%. Also, the inhibition is -0.1% in assay [13]; 2.74% in assay [14]; 4.99% in assay [15]; -5.25% in [16]; -0.85% in assay [17]; 4.57% in assay [18]. The inhibition in assay [19] amounted to 2.88%; in [20], 3.68%.

Turning to `CCN(CC)Cc1ccc(Nc2nccc(-c3cnn4ncccc34)n2)cc1`, the inhibition is 6.9% in assay [1]; -2.98% in [2]; -1.36% in assay [3]; 3.82% in assay [4]; 11.4% in [5]; 6.31% in [6]. In addition, the inhibition was 40.2% in assay [7]; -2.34% in assay [8]; 4.5% in assay [9]; 0.05% in [10]; 7.74% in assay [11]; 4.29% in [12]. Besides, the inhibition in assay [13] was found to be 2.72%; in assay [14], 10.9%; in [15], 31.1%; in assay [16] it was 3.66%; in assay [17], 34.9%; in [18], 7.57%. The inhibition was 17.5% in [19] and 8.95% in assay [20].

As a reminder, the inhibition is the change of the read-out against control, counted positive when it falls.
